# Reference: PMC7862700, “An all-to-all approach to the identification of sequence-specific readers for epigenetic DNA modifications on cytosine”
# Key:
# Assay in all cases: DAPPL (digital affinity profiling via proximity ligation, sequencing); 10 mM Tris-HCl pH 7.5, 50 mM NaCl, 1 mM DTT, 4% glycerol, room temperature, 30 min; GST-TFs on glutathione beads, 16-mer random dsDNA library, 0.1% formaldehyde crosslink after washing; high values mean tight binding
# FLI1 = target: T1, FLI1 (Homo sapiens, UniProt Q01543 1-452); settings: protein: recombinant; tags: N-terminal GST; dsDNA, one strand shown
# T1 sequence: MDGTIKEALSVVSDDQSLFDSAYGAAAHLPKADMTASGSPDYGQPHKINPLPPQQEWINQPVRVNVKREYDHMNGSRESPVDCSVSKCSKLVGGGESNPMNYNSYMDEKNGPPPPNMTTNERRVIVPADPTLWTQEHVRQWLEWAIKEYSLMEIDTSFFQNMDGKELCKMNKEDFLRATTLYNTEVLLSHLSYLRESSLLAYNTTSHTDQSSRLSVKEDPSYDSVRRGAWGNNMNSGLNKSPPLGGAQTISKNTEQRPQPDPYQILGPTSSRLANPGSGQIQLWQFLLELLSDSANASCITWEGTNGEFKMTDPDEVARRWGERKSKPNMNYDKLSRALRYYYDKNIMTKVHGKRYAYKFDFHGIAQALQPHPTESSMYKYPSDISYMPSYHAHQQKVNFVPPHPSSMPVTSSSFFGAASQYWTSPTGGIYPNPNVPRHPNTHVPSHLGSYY
# Summary of the method: (§1)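 The binding signal reported is, for every hexamer, its read frequency for a factor over its read frequency for the tag-only sample. Reads came from pools of yeast-expressed, GST-fused human transcription factors on glutathione beads, barcoded with DNA and mixed with that sample, which were incubated with 200 nmole of a random double-stranded 16-mer DNA library in Tris/NaCl/DTT/glycerol buffer at room temperature for 30 min. After washing, the pools were crosslinked with 0.1% formaldehyde, proximity-ligated with BsaI/T4 ligase for 1 h at 37 °C, PCR-amplified and sequenced on an Illumina NextSeq500.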
# ELK1 = target: T2, ELK1 (Homo sapiens, UniProt P19419 1-428); settings: protein: recombinant; tags: N-terminal GST; dsDNA, one strand shown
# T2 sequence: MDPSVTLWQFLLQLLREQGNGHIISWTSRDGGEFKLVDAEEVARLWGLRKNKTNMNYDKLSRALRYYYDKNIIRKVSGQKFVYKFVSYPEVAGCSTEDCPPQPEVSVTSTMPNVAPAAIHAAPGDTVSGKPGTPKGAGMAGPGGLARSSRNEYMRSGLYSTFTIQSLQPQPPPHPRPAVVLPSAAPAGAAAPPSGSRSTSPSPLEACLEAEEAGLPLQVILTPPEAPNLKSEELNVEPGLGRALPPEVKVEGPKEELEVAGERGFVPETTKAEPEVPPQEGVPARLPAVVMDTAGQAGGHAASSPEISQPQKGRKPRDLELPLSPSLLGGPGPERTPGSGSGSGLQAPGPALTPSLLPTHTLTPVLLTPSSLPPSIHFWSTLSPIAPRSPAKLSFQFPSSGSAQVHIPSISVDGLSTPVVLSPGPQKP
# Summary of the method: as §1
# GABPA = target: T3, GABPA (Homo sapiens, UniProt Q06546 1-454); settings: protein: recombinant; tags: N-terminal GST; dsDNA, one strand shown
# T3 sequence: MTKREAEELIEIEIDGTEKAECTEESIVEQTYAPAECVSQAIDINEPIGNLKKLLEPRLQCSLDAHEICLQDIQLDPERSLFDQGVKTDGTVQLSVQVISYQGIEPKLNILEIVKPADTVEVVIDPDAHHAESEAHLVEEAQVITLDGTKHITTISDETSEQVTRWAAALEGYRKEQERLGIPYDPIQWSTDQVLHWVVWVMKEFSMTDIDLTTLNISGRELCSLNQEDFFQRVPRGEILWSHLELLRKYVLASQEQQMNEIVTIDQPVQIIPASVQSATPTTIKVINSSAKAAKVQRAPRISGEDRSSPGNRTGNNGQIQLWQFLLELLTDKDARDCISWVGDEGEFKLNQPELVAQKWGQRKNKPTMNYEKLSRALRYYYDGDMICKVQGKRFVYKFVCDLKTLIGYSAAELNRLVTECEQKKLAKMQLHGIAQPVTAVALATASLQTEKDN
# Summary of the method: as §1
# ERG = target: T4, ERG (Homo sapiens, UniProt P11308 1-479); settings: protein: recombinant; tags: N-terminal GST; dsDNA, one strand shown
# T4 sequence: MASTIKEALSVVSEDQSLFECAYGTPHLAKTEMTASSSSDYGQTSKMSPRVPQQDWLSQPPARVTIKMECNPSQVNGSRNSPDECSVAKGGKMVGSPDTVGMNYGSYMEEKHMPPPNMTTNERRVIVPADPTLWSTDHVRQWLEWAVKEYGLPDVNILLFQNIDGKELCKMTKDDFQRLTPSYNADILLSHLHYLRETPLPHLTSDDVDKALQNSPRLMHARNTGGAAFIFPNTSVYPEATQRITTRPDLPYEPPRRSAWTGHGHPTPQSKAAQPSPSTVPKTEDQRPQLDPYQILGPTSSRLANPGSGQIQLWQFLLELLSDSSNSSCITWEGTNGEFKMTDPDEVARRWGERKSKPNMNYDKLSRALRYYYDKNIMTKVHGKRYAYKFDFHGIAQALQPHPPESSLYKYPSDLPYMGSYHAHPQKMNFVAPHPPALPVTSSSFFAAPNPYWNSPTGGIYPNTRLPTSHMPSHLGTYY
# Summary of the method: as §1
# ELF1 = ELF1 (Homo sapiens, UniProt P32519 1-619); settings: protein: recombinant; tags: N-terminal GST; dsDNA, one strand shown
# Summary of the method: as §1
# EHF = target: T5, EHF (Homo sapiens, UniProt Q9NZC4 1-300); settings: protein: recombinant; tags: N-terminal GST; dsDNA, one strand shown
# T5 sequence: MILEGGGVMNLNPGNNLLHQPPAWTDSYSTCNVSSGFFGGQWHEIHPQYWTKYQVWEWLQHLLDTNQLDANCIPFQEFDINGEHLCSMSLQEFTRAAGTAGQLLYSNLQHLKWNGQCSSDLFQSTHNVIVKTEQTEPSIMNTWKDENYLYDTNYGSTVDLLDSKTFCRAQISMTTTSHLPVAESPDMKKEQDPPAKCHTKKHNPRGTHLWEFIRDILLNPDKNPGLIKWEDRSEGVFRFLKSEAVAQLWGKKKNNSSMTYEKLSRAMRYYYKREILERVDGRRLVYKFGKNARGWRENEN
# Summary of the method: as §1
# SPI1 = SPI1 (Homo sapiens, UniProt P17947 1-270); settings: protein: recombinant; tags: N-terminal GST; dsDNA, one strand shown
# Summary of the method: as §1
# SPIB = SPIB (Homo sapiens, UniProt Q01892 1-262); settings: protein: recombinant; tags: N-terminal GST; dsDNA, one strand shown
# Summary of the method: as §1
# ELK3 = target: T6, ELK3 (Homo sapiens, UniProt P41970 1-407); settings: protein: recombinant; tags: N-terminal GST; dsDNA, one strand shown
# T6 sequence: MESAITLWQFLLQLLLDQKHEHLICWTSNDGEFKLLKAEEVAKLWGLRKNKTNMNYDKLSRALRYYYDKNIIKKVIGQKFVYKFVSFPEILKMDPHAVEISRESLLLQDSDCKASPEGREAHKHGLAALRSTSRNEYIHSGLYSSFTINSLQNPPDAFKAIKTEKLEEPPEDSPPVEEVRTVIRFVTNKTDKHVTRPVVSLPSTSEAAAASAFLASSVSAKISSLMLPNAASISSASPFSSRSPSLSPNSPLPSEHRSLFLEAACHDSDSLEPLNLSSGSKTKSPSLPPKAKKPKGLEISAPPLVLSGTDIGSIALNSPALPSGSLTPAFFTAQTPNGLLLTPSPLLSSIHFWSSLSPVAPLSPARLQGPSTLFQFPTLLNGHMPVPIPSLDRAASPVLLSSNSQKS
# Summary of the method: as §1
# FEV = target: T7, FEV (Homo sapiens, UniProt Q99581 1-238); settings: protein: recombinant; tags: N-terminal GST; dsDNA, one strand shown
# T7 sequence: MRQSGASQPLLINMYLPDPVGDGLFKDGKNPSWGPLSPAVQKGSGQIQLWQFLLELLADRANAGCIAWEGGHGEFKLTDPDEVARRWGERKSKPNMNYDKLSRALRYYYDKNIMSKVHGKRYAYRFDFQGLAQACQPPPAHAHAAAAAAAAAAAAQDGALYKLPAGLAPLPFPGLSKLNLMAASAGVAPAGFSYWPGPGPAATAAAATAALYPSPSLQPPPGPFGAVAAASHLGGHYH
# Summary of the method: as §1
# ETV5 = ETV5 (Homo sapiens, UniProt P41161 1-510); settings: protein: recombinant; tags: N-terminal GST; dsDNA, one strand shown
# Summary of the method: as §1
# HSF1 = HSF1 (Homo sapiens, UniProt Q00613 1-529); settings: protein: recombinant; tags: N-terminal GST; chain copies: 3; dsDNA, one strand shown
# Summary of the method: as §1
# SPIC = target: T8, SPIC (Homo sapiens, UniProt Q8N5J4 1-248); settings: protein: recombinant; tags: N-terminal GST; dsDNA, one strand shown
# T8 sequence: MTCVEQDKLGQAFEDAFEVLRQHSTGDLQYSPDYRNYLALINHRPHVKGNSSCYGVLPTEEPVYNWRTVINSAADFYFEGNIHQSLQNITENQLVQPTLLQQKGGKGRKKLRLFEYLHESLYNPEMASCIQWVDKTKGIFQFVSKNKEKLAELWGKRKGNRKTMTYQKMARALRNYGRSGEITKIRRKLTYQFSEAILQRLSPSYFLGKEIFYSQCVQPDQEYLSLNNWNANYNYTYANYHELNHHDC
# Summary of the method: as §1
# ELF4 = ELF4 (Homo sapiens, UniProt Q99607 1-663); settings: protein: recombinant; tags: N-terminal GST; dsDNA, one strand shown
# Summary of the method: as §1
# ELK4 = target: T9, ELK4 (Homo sapiens, UniProt P28324-2 1-405); settings: protein: recombinant; tags: N-terminal GST; dsDNA, one strand shown
# T9 sequence: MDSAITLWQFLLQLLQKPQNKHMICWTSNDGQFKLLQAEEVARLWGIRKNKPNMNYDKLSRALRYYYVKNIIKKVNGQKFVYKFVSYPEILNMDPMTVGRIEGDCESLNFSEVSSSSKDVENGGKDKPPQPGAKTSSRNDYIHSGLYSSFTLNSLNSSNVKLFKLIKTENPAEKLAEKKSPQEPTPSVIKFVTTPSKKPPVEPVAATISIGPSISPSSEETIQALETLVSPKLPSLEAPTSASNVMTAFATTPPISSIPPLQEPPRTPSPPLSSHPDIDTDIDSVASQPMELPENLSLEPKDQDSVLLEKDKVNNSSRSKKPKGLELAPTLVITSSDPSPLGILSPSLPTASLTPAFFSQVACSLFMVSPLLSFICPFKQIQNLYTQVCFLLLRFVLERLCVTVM
# Summary of the method: as §1
# ETV2 = target: T10, ETV2 (Homo sapiens, UniProt O00321 1-342); settings: protein: recombinant; tags: N-terminal GST; dsDNA, one strand shown
# T10 sequence: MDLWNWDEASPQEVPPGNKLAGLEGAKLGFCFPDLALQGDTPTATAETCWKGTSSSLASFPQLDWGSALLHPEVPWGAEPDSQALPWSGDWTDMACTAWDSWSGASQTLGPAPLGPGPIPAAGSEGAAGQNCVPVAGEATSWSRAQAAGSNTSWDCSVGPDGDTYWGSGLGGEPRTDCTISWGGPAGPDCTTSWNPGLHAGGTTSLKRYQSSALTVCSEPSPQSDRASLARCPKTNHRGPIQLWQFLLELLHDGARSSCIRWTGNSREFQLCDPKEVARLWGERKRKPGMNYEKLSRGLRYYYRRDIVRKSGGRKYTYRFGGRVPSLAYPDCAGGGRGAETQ
# Summary of the method: as §1
# ELF3 = target: T11, ELF3 (Homo sapiens, UniProt P78545 1-371); settings: protein: recombinant; tags: N-terminal GST; dsDNA, one strand shown
# T11 sequence: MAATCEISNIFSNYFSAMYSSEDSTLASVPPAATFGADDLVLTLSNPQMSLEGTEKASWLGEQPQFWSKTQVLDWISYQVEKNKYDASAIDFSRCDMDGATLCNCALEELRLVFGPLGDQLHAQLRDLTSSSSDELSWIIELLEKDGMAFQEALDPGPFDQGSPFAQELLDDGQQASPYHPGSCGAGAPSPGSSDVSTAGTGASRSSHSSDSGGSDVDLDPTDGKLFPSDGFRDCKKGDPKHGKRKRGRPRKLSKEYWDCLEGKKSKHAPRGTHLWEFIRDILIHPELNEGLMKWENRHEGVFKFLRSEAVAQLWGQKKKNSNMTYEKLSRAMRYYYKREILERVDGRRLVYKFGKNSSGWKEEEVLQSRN
# Summary of the method: as §1
# ETV1 = ETV1 (Homo sapiens, UniProt P50549 1-477); settings: protein: recombinant; tags: N-terminal GST; dsDNA, one strand shown
# Summary of the method: as §1
# Sequence of SPIB (Q01892 whole entry): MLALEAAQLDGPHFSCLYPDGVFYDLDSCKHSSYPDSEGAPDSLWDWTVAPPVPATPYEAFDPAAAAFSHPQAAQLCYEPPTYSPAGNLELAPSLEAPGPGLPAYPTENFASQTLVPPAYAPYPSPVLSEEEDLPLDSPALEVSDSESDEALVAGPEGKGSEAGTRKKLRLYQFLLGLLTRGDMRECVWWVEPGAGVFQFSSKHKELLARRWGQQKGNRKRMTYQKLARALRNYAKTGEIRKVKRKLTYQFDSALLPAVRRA
# Sequence of ETV5 (P41161 whole entry): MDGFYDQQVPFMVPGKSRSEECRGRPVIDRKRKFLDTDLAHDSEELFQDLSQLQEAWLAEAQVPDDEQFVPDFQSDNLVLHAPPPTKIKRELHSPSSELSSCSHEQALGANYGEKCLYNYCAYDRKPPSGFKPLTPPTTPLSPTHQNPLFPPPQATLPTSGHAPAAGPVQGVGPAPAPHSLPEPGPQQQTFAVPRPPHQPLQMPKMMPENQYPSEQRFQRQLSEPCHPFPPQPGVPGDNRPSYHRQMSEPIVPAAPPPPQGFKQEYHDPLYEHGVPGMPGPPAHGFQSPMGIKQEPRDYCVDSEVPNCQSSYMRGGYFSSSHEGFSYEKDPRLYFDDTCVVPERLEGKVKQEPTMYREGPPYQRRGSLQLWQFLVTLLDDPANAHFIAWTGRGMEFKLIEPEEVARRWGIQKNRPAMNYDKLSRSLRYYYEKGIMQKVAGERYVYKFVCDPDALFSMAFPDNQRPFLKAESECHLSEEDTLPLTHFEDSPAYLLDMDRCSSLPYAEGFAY
# Sequence of ELF1 (P32519 whole entry): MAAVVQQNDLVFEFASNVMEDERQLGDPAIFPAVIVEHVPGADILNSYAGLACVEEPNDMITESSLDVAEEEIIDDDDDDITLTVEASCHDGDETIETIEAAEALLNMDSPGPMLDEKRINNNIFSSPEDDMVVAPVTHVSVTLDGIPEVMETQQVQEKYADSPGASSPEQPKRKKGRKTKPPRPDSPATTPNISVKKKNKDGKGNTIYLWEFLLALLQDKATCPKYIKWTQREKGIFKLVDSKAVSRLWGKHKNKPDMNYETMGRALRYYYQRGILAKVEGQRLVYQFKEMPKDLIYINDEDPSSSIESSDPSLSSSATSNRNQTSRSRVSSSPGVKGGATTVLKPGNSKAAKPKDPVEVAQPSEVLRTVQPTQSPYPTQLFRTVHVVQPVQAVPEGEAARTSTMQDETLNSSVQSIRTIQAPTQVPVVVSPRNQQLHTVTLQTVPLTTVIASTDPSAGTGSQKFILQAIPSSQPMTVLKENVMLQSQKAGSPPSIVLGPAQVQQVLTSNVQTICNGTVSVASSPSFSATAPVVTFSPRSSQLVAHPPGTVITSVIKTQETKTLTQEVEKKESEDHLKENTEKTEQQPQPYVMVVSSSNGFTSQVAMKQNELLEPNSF
# Sequence of ETV1 (P50549 whole entry): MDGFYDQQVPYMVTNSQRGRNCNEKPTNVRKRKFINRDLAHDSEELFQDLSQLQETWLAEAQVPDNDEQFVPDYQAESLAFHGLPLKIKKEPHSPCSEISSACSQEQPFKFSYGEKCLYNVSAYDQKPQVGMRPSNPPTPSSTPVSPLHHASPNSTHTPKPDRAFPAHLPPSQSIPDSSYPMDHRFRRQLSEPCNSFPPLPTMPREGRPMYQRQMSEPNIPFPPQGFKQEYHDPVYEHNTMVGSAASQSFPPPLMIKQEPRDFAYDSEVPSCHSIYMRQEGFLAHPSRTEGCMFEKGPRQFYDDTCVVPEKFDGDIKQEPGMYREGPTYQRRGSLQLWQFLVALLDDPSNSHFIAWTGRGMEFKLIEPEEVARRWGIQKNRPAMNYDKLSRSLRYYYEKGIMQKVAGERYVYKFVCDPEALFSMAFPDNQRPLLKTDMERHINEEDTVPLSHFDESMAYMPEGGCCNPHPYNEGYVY
# Sequence of HSF1 (Q00613 whole entry): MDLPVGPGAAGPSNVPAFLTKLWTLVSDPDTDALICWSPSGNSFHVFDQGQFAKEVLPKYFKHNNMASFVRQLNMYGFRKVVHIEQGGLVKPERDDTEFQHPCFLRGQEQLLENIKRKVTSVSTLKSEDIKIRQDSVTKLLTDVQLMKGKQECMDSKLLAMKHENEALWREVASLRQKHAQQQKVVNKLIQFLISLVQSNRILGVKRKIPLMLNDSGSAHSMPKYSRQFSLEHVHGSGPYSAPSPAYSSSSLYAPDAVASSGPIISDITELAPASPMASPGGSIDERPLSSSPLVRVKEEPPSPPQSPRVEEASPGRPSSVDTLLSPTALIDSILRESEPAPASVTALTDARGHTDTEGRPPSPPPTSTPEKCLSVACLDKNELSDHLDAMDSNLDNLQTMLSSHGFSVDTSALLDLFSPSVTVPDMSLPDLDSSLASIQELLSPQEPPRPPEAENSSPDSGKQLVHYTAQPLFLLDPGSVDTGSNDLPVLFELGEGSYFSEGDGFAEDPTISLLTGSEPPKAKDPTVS
# Sequence of ELF4 (Q99607 whole entry): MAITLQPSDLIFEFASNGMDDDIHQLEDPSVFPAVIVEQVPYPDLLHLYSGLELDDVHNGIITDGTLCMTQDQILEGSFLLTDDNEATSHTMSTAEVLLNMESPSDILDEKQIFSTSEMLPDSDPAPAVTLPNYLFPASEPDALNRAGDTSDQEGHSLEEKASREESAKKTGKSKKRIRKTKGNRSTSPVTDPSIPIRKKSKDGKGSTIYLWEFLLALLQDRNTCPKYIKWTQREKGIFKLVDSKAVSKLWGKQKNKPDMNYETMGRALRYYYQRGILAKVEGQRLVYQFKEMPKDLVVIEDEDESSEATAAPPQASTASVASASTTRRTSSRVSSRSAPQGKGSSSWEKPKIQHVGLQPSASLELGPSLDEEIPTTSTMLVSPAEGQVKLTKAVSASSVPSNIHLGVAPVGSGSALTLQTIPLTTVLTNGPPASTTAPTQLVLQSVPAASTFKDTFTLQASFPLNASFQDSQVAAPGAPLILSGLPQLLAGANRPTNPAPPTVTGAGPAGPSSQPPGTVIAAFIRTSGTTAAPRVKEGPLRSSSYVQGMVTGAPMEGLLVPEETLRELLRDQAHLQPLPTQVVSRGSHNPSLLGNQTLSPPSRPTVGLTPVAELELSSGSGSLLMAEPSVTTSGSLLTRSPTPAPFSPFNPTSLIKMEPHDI
sequence,measurement,setting,value
CTGCCG,binding signal,FLI1,"1.28 fold enrichment (6-mer frequency, TF over GST control)"
same,binding signal,ELK1,"1.45 fold enrichment (6-mer frequency, TF over GST control)"
same,binding signal,GABPA,"1.36 fold enrichment (6-mer frequency, TF over GST control)"
same,binding signal,ERG,"1.26 fold enrichment (6-mer frequency, TF over GST control)"
same,binding signal,ELF1,"1.34 fold enrichment (6-mer frequency, TF over GST control)"
same,binding signal,EHF,"1.39 fold enrichment (6-mer frequency, TF over GST control)"
same,binding signal,SPI1,"1.22 fold enrichment (6-mer frequency, TF over GST control)"
same,binding signal,SPIB,"1.41 fold enrichment (6-mer frequency, TF over GST control)"
same,binding signal,ELK3,"1.27 fold enrichment (6-mer frequency, TF over GST control)"
same,binding signal,FEV,"1.35 fold enrichment (6-mer frequency, TF over GST control)"
same,binding signal,ETV5,"1.36 fold enrichment (6-mer frequency, TF over GST control)"
same,binding signal,HSF1,"1.04 fold enrichment (6-mer frequency, TF over GST control)"
same,binding signal,SPIC,"1.31 fold enrichment (6-mer frequency, TF over GST control)"
same,binding signal,ELF4,"1.28 fold enrichment (6-mer frequency, TF over GST control)"
same,binding signal,ELK4,"1.24 fold enrichment (6-mer frequency, TF over GST control)"
same,binding signal,ETV2,"1.07 fold enrichment (6-mer frequency, TF over GST control)"
same,binding signal,ELF3,"1.09 fold enrichment (6-mer frequency, TF over GST control)"
same,binding signal,ETV1,"1.34 fold enrichment (6-mer frequency, TF over GST control)"
